# Screening data (PubChem)
# Shown are actives, neighbours in structure and some others; about 12% of the full set was active somewhere.
# G9a block – inhibitors of human histone lysine methyltransferase G9a. Q96KQ7. G9a H3K9 monomethylation, AlphaScreen, 2 h. AID 504332. Potency, µM (doses to about 102 µM), for inactives: at the highest dose activity, negative = inhibition, usual class: inhibitors. 350,000 compounds, 8.8% hits; further: on the % scale 0 is the no-effect control and ±100 the full control effect; nearly all actives have a fitted effect of over 75% in size
#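 Quantitative HTS format: methyltransferase activity on a biotin-tagged H3K9 peptide is measured by AlphaScreen, using a rabbit anti-monomethyl-H3K9 antibody with streptavidin donor and anti-IgG acceptor beads. Final levels are 20 nM enzyme, 500 nM peptide, 20 uM SAM; 2 h RT.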
# JMJD2A Tudor – inhibitors of human JMJD2A Tudor domain. AlphaScreen JMJD2A-Tudor / H3K4me3 peptide binding. Potency, µM (doses to about 114 µM), inactives show at the highest dose activity change, negative = inhibition, actives largely listed as inhibitors. 390,000 compounds, 4.4% hits. AID 504339; further: on the % scale 0 is the no-effect control and ±100 the full control effect; nearly all actives have a fitted effect of over 50% in size
# Target sequence (O75164 whole entry, looked up, the tested form may be a part): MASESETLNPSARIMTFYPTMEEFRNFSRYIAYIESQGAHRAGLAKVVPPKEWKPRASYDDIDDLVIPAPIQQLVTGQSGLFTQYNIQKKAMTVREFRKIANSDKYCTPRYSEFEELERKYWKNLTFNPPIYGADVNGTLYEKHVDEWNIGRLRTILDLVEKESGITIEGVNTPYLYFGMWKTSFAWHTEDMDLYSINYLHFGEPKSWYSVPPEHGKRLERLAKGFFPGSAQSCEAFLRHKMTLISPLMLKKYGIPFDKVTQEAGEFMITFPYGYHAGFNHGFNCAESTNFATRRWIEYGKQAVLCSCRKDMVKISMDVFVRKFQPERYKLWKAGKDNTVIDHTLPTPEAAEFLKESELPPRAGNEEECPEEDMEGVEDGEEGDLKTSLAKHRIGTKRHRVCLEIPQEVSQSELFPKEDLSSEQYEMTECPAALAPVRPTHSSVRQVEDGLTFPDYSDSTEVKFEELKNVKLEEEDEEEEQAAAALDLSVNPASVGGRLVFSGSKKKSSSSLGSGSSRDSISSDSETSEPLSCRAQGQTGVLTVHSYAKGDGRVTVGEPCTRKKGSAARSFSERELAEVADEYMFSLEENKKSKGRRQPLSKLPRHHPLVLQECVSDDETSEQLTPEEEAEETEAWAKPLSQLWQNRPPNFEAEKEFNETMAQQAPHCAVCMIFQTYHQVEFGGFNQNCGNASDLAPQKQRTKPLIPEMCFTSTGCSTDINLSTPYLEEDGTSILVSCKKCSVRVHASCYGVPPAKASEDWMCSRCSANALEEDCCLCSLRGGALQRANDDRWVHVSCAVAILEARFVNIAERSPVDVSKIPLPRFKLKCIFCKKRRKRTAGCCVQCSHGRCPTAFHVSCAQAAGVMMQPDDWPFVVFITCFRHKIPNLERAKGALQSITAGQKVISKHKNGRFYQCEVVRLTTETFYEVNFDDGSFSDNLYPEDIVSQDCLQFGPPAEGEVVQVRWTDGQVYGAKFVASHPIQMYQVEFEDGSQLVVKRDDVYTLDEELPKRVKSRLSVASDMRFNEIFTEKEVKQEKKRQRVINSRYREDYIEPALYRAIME
# Sfp inh – blocks B. subtilis Sfp PPTase activity; Potency, µM, inactives show largest response in the series, negative = inhibition, usual class: inhibitors; Q9F4F7; AID 1490; Biochemical Sfp PPTase activity, qHTS; 310,000 compounds, 3.5% hits;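 further: the enzyme is Sfp with the accession as filed and its product quenches rhodamine fluorescence; 0% = enzyme reaction without inhibitor and -100% = no enzyme wells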
#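 Compounds were incubated with enzyme (final 15 nM) for 15 min at room temperature before substrate addition started the reaction. Fluorescence at 525 nm excitation, 598 nm emission was recorded immediately and after 30 minutes.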
# BAZ2B inh – blocks human BAZ2B | AlphaScreen BAZ2B-H3K14Ac peptide displacement | Potency, µM (doses to about 114 µM), without a hit: at the highest dose activity change, negative = inhibition, usual class: inhibitors | 360,000 compounds, 4.4% hits | AID 504333; further: on the % scale 0 is the no-effect control and ±100 the full control effect; nearly all actives have a fitted effect of over 60% in size
#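 Protein-peptide AlphaScreen: BAZ2B 50 nM, b-H3K14Ac 50 nM, 1x PBS pH 7.4 + 0.01% Tween-20. Preincubation 30 min RT; cpd 30 min RT (top 110 uM); beads 20 min RT, light-protected.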
# HP1b chromo inh – blocks HP1-beta chromodomain binding to methylated histone tails. P83916. AlphaScreen HP1-beta / biotin-H3K9me3 peptide binding. Potency, µM (doses to about 114 µM), for inactives: at the highest dose activity change, negative = inhibition, usual class: inhibitors. 390,000 compounds, 0.56% hits. AID 540317; further: nearly all actives have a fitted effect of over 70% in size
#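 Compound inhibition of the preformed complex between 50 nM HP1-beta and 50 nM biotinylated H3K9me3 peptide was read by AlphaScreen. Buffer was PBS pH 7.4 with 0.01% Tween-20. Incubations ran 30 min at room temperature, with 10 ug/mL donor/acceptor beads.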
# * = called active by the depositor; ? = inconclusive; . = not tested or not shown; [ ] = remark or other dose. The call rests on the fitted dose curve; in most records, active means well fitted curve in the direction sought with a large enough effect; inconclusive means small, poorly fitted or top-dose-only effect, or another doubt; inactive means no such curve, though single readings can be large; an effect the other way counts as inactive or inconclusive. Potency means the concentration at half of the fitted maximal effect.
SMILES,G9a block,JMJD2A Tudor,Sfp inh,BAZ2B inh,HP1b chromo inh
COc1ccc(-c2[nH]ncc2N=Nc2cc(C)cc(C)c2)cc1,?,-20%[11.4 µM],16%,?,-17%
O=C(NNC(=O)c1ccc(F)cc1F)c1ccc2c(c1)OCO2,-9%,-15%,?,-1%,36%
O=C(NCC1CCCO1)c1cc(-c2ccco2)nc2ccccc12 (centres undefined),45µM*,-8%[11.4 µM],-20%,50µM*,?
Cn1c(Cc2cccc3ccccc23)nnc1SCc1ccc([N+](=O)[O-])cc1,10µM*,?,-4%,-39%,-8%
O=C(C1=C[C@@H]2[C@H]3C(=O)N(c4cccc(Cl)c4)C(=O)[C@H]3[C@@H](C(=O)c3ccc(Cl)cc3)N2C=C1)c1ccccc1,3.2µM*,?,-3%,-9%,-21%
Cc1cc(C)c(S(=O)(=O)/N=C2/C=C(SCC(=O)O)C(=O)c3ccccc32)cc1C,5.6µM*,25µM*,22µM*,35µM*,35µM*
c1ccc(-c2nc(-c3cccnc3)n[nH]2)cc1,21%[59 µM],.,14%,-1%,.
COC(=O)[C@@]1(Cc2ccccc2)[C@H]2c3cc(C(=O)N4CCCC4)n(CCSCCO)c3C[C@H]2CN1C(=O)c1ccccc1,25µM*,.,-8%,?,.
COc1ccc([N+](=O)[O-])cc1NCC(=O)Nc1cc(S(=O)(=O)N2CCCCC2)ccc1C,22%[12.7 µM],-27%,.,-29%,29%
O=S(=O)(c1cccc(Br)c1)N1CCN(c2nc(-c3cccs3)nc3ccccc23)CC1,.,-10%,.,.,13%
O=c1[nH]c(=O)c2nc3c4ccccc4c4ccccc4c3nc2[nH]1,40µM*,-32%[11.4 µM],?,56µM*,-7%
Cc1ccc(OCCSc2ncccn2)c(C)c1,298%,64%,-12%,83%,89%
O=C(Nc1ccc(NC(=O)c2ccccc2F)cn1)c1ccco1,14%,-4%,17%,-4%,27%
Cc1ccc(/C=N/NC(=O)Cc2cccn2C)s1,?,-13%,1%,?,0%
Cn1nnnc1SCC1=C(C(=O)O)N2C(=O)C(NC(=O)C(O)c3ccccc3)C2SC1 (centres undefined),-34%[2.33 µM],.,-66%,.,.
O=c1nc(Nc2ccc(OCc3ccccc3)cc2)sc2ncccc12,50µM*,-16%,5%,-12%,22%
Cc1cccc(Nc2nc(-c3c(C)nc4ccccn34)cs2)c1,?,-29%,50µM*,-35%,14%
CCOCCSc1nc2c(c(=O)[nH]c(=O)n2C)n1CCCc1ccccc1,-39%,-21%,24%,-1%,4%
COc1ccc(NCc2cc(=O)[nH]c3ccccc23)cc1,?,?,2%,79µM*,-13%
COCCn1nnnc1C(c1ccc2ncccc2c1)N1CCN(c2ccccc2F)CC1 (centres undefined),8.9µM*,-25%,-1%,50µM*,31%
CN1C(=O)C(=O)/C(=C(/O)c2ccc(Br)cc2)C1c1cccc([N+](=O)[O-])c1 (centres undefined),50µM*,-25%,18%,-9%,10%
COCCCNCCOc1cc(C(C)C)ccc1C,?,3.2µM*,-12%,79µM*,?
Cc1cccc(OCc2ccc(-c3nc(C#N)c(N4CCN(c5ccccc5)CC4)o3)o2)c1,-42%[59 µM],-35%,.,-38%,12%
C#CCOCCOCCOCCNc1nc(N2CCN(C(=O)[C@H](CO)n3cc([C@@H](N)C(C)C)nn3)CC2)nc(N2CCN(C(=O)[C@H](CCCCN)n3cc([C@@H](N)[C@H](C)CC)nn3)CC2)n1,.,-4%,.,.,39%
CC(=O)NC(c1ccco1)c1ccc2cccnc2c1O (centres undefined),-8%,56µM*,10%,20µM*,24%
SMILES,G9a block,JMJD2A Tudor,Sfp inh,BAZ2B inh,HP1b chromo inh
COc1ccc(C(=O)N(O)c2ccccc2)cc1,.,.,-8%,.,.
CCOC(=O)CNC(=O)CSc1nc(-c2ccccc2)ns1,10µM*,-12%,18µM*,-5%,-24%
O=S(=O)(c1ccc(Br)cc1)c1nc(-c2ccco2)oc1NCCCn1ccnc1,45µM*,?,.,50µM*,-1%
O=C(O)/C=C/C(=O)Nc1ccccc1-c1ccccc1,18%[0.501 µM],-13%,32µM*,-22%[57.1 µM],52%
O=S(=O)(Nc1cccc2cccnc12)c1ccc(Br)s1,.,?,10%,.,.
Cc1ccc(C)c(NC(=S)N2CCC(NC(=O)c3cccc(F)c3)CC2)c1,9%,-10%,4%,-9%,16%
COc1ccc(Nc2nc(=O)c3cc([N+](=O)[O-])ccc3s2)cc1,?,-21%,?,79µM*,42%
Cc1ccsc1/C=N/Nc1nc(=O)[nH]nc1C,4%,?,12%,32µM*,30%
C#CCOCCOCCOCCNc1nc(N2CCN(C(=O)CCCCCCCCCCNC(=O)Cn3cc(CCCCCN)nn3)CC2)nc(N2CCN(C(=O)CCCCCCCCCCNC(=O)[C@@H]([C@H](C)O)n3cc(C)nn3)CC2)n1,23%[2.33 µM],79µM*,.,?,?
CC(=O)c1ccc(Nc2nc(=O)c3cccnc3s2)cc1,?,-11%,-24%,-3%,20%
CCOC(=O)c1ccc(NC(=O)c2nsc3ccccc23)cc1,3.2µM*,64%,.,50%,86%
COc1ccc(NC(=O)c2nc[nH]c2C(=O)Nc2ccccc2C)cc1,-2%,-18%,12%,-9%,45%
O=C(CC1CCCCC1)Nc1ccccc1-c1ccccc1,-14%[59 µM],-4%,25%,2%,34%
O=C1CCC[C@@H]2C[C@@]3(C[C@@H]4CCN1[C@H]24)Nc1cc(Cl)ccc1NC3=NC1CCCCC1,.,-28%,.,.,20%
O=c1[nH]c(=S)[nH]c2sccc12,10µM*,3.5µM*,22µM*,-29%,?
COc1cccc(Cn2c(=O)c(-c3cccs3)nc3cnc(OC)nc32)c1,2%[0.501 µM],.,-1%,.,.
Cc1cc(SCC(=O)c2ccc(Cl)cc2)nc(=O)[nH]1,?,?,?,-27%,-18%
O=C(CSc1ccc2c(c1)OCCO2)Nc1ccc(Br)cn1,45µM*,8%,1%,6%,57%
COc1cccc(/C=C2\SC(=S)N(C(Cc3ccccc3)C(=O)O)C2=O)c1 (centres undefined),45µM*,-34%,-17%,?,41%
Cc1cc(Br)ccc1OCCCCN1CCCCC1,?,1.6µM*,45µM*,50µM*,?
Cn1nc(C(=O)Nc2cccnc2)c2ccccc2c1=O,-6%[12.7 µM],7%,8%,-4%,21%
O=P(O)(O)OC[C@H]1O[C@](O)(COP(=O)(O)O)[C@@H](O)[C@@H]1O,2%[12.7 µM],.,29%,.,.
CCOc1cccc(C(=O)NC(=S)Nc2cccc(NC(=O)c3ccccc3Cl)c2)c1,-47%[59 µM],-8%,14%,79µM*,6%
Cc1cc(C)c(OCC(=O)Nc2ccc(S(=O)(=O)N3CCCC3)cc2)c(C)c1,50µM*,-14%,.,9%,30%
CCOc1ccc(CCNC(=O)CSCc2ccc(C)cc2)cc1OCC,?,-23%,-13%,-2%,15%
